How the values were obtained:
Assay in all cases: log2 ratio of Biotin-Ahx-Ub-VS probe labelling (fragment/DMSO); higher = less target engagement (more negative = stronger competition), active = hit call of the paper (q ≤ 0.05, log2 ratio ≤ -1)
Settings in all cases: compound concentration: 200 uM; treatment time: 3 h
USP9X = USP9X (UniProt Q93008)
How it was run: (§1)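 HEK293T lysate (495 µg per sample, in Tris/CHAPS/IGEPAL buffer with protease inhibitors) was treated in triplicate with fragment at 200 µM or with DMSO for 3 h. It was then treated with Biotin-Ahx-Ub-VS (0.5 µM final) for 1 h. Labelled DUBs were NeutrAvidin-enriched, digested with LysC and trypsin, and run by diaPASEF LC-MS/MS. Spectronaut label-free quantities were global-median-normalised. Values are average log2 ratios fragment/DMSO by unpaired t-test, using proteins with ≥2 unique peptides.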

UniProt O00487 = molecular target: UniProt O00487
UniProt O00487, sequence (O00487 whole entry): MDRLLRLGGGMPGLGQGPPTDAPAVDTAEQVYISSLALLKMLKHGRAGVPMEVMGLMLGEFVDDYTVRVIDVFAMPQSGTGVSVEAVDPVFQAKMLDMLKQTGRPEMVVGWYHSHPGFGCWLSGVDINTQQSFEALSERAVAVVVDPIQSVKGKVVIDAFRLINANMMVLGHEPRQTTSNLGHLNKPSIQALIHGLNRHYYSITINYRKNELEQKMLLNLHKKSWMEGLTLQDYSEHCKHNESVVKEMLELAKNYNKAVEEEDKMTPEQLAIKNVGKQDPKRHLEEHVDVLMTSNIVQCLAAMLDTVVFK
How it was run: as §1

UniProt O00507 = molecular target: UniProt O00507
How it was run: as §1

UniProt P51784 = molecular target: UniProt P51784
UniProt P51784, sequence (P51784 whole entry): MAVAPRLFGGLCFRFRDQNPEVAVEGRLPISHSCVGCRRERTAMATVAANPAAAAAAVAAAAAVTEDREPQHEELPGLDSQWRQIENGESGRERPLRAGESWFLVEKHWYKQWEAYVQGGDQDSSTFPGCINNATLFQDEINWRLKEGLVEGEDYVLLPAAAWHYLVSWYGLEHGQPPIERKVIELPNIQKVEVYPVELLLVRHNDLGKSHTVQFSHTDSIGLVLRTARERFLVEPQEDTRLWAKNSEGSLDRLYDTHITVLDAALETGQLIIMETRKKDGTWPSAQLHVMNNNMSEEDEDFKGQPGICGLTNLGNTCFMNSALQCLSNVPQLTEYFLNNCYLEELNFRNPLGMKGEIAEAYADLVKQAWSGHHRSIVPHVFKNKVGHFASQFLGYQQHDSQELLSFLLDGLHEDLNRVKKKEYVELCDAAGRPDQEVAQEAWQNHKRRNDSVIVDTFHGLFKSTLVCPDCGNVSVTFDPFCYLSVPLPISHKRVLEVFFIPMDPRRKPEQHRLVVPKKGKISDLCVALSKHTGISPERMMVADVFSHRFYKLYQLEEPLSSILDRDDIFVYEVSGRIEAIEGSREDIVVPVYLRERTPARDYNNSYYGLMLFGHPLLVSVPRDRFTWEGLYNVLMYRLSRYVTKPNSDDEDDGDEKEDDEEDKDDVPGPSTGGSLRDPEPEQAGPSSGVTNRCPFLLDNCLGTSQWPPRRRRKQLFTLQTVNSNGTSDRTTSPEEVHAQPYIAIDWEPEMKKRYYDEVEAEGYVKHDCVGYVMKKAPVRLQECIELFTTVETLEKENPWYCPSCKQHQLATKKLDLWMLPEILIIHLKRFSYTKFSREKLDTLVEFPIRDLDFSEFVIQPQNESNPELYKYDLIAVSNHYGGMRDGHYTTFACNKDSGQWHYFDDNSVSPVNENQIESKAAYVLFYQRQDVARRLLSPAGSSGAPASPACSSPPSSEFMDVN
How it was run: as §1

UniProt Q5T2D3 = molecular target: T1, UniProt Q5T2D3
T1 sequence (whole entry): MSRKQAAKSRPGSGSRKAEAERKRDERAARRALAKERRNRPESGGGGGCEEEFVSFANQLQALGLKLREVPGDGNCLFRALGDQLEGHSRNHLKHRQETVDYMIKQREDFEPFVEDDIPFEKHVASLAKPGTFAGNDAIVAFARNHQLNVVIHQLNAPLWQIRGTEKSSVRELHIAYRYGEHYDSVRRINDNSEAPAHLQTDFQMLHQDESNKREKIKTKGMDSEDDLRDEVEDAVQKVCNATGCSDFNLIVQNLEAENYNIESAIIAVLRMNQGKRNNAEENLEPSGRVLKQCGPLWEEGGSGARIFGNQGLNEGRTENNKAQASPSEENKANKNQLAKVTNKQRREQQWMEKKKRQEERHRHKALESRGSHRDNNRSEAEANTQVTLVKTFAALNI
How it was run: as §1

UniProt Q8TE49 = molecular target: T2, UniProt Q8TE49
T2 sequence (whole entry): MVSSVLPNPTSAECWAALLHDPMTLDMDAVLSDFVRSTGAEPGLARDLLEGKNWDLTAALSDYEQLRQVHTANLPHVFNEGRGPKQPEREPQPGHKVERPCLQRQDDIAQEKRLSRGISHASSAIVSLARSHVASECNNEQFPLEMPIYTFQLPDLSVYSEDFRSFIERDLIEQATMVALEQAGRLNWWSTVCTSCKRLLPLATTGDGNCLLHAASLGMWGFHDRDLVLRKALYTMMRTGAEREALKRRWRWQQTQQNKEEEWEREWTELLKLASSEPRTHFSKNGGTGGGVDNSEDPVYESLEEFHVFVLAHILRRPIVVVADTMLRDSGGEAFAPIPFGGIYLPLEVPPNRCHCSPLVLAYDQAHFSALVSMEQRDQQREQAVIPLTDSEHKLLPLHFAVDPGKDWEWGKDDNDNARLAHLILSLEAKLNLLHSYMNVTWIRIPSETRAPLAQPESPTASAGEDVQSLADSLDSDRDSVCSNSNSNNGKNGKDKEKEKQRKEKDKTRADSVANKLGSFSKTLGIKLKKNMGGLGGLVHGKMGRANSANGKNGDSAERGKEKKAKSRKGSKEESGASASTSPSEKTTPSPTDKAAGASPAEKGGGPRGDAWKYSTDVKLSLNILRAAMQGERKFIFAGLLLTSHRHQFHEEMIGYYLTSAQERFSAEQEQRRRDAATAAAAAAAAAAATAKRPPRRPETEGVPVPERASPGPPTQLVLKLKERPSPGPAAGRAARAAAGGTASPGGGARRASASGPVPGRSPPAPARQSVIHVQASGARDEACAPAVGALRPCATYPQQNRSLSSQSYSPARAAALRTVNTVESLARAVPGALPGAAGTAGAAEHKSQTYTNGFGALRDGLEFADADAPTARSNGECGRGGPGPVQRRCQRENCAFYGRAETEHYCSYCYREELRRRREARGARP
How it was run: as §1

UniProt Q9P2H5 = molecular target: T3, UniProt Q9P2H5
T3 sequence (whole entry): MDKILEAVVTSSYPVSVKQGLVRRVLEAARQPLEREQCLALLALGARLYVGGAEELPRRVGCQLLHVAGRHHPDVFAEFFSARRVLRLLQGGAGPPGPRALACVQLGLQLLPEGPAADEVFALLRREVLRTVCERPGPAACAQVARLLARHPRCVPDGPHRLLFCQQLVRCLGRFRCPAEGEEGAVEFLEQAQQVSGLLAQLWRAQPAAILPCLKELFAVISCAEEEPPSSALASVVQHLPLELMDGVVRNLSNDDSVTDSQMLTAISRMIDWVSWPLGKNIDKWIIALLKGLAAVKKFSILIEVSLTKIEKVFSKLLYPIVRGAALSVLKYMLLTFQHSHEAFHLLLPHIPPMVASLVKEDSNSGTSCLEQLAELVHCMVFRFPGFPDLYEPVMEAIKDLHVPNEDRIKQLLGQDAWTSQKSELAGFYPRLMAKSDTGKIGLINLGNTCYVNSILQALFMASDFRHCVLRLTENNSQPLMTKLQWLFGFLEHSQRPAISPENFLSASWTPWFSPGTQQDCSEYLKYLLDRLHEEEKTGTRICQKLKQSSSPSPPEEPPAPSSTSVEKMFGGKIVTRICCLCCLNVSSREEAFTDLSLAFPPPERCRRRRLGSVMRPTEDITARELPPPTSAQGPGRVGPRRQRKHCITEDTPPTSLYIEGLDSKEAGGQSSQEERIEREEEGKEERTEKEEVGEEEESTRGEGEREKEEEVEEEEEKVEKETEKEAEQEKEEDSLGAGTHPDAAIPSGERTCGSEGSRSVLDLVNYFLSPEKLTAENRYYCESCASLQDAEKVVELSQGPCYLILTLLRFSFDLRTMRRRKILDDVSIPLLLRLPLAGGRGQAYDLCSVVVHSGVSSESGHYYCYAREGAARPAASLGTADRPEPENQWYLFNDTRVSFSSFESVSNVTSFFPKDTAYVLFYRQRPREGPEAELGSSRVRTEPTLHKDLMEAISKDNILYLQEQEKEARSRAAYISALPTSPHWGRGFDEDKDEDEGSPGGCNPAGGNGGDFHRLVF
How it was run: as §1

UniProt Q9UGI0 = molecular target: T4, UniProt Q9UGI0
T4 sequence (whole entry): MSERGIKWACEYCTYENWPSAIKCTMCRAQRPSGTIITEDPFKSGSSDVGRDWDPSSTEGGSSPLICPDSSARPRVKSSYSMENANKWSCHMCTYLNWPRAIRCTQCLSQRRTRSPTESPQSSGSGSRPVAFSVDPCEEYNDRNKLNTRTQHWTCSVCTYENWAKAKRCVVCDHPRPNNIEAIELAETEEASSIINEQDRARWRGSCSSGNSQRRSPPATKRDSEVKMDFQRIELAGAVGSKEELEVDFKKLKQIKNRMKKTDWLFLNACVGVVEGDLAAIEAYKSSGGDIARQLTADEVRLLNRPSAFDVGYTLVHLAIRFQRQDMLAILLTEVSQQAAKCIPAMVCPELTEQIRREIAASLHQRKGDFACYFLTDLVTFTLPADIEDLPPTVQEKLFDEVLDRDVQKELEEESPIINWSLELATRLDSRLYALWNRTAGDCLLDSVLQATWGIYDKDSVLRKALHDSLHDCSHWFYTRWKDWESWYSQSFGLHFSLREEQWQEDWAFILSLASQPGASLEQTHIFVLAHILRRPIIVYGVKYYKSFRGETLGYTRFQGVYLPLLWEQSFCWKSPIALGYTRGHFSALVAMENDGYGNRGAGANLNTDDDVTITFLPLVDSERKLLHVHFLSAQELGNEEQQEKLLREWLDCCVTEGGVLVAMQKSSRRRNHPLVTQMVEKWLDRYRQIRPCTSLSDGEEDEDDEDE
How it was run: as §1

YOD1 = molecular target: T5, YOD1 (UniProt Q5VVQ6)
T5 sequence (whole entry): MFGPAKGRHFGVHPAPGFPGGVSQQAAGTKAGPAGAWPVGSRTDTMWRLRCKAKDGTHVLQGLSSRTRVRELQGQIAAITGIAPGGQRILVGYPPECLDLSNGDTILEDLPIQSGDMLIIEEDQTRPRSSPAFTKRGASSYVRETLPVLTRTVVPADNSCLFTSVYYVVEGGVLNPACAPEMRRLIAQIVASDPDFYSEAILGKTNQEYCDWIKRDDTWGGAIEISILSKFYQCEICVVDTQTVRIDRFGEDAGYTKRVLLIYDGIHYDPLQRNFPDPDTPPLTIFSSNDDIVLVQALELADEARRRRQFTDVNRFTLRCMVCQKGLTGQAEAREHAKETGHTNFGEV
How it was run: as §1

Measured: log2 ratio of Biotin-Ahx-Ub-VS probe labelling

USP9X, sequence (Q93008 whole entry, the tested form may be a part): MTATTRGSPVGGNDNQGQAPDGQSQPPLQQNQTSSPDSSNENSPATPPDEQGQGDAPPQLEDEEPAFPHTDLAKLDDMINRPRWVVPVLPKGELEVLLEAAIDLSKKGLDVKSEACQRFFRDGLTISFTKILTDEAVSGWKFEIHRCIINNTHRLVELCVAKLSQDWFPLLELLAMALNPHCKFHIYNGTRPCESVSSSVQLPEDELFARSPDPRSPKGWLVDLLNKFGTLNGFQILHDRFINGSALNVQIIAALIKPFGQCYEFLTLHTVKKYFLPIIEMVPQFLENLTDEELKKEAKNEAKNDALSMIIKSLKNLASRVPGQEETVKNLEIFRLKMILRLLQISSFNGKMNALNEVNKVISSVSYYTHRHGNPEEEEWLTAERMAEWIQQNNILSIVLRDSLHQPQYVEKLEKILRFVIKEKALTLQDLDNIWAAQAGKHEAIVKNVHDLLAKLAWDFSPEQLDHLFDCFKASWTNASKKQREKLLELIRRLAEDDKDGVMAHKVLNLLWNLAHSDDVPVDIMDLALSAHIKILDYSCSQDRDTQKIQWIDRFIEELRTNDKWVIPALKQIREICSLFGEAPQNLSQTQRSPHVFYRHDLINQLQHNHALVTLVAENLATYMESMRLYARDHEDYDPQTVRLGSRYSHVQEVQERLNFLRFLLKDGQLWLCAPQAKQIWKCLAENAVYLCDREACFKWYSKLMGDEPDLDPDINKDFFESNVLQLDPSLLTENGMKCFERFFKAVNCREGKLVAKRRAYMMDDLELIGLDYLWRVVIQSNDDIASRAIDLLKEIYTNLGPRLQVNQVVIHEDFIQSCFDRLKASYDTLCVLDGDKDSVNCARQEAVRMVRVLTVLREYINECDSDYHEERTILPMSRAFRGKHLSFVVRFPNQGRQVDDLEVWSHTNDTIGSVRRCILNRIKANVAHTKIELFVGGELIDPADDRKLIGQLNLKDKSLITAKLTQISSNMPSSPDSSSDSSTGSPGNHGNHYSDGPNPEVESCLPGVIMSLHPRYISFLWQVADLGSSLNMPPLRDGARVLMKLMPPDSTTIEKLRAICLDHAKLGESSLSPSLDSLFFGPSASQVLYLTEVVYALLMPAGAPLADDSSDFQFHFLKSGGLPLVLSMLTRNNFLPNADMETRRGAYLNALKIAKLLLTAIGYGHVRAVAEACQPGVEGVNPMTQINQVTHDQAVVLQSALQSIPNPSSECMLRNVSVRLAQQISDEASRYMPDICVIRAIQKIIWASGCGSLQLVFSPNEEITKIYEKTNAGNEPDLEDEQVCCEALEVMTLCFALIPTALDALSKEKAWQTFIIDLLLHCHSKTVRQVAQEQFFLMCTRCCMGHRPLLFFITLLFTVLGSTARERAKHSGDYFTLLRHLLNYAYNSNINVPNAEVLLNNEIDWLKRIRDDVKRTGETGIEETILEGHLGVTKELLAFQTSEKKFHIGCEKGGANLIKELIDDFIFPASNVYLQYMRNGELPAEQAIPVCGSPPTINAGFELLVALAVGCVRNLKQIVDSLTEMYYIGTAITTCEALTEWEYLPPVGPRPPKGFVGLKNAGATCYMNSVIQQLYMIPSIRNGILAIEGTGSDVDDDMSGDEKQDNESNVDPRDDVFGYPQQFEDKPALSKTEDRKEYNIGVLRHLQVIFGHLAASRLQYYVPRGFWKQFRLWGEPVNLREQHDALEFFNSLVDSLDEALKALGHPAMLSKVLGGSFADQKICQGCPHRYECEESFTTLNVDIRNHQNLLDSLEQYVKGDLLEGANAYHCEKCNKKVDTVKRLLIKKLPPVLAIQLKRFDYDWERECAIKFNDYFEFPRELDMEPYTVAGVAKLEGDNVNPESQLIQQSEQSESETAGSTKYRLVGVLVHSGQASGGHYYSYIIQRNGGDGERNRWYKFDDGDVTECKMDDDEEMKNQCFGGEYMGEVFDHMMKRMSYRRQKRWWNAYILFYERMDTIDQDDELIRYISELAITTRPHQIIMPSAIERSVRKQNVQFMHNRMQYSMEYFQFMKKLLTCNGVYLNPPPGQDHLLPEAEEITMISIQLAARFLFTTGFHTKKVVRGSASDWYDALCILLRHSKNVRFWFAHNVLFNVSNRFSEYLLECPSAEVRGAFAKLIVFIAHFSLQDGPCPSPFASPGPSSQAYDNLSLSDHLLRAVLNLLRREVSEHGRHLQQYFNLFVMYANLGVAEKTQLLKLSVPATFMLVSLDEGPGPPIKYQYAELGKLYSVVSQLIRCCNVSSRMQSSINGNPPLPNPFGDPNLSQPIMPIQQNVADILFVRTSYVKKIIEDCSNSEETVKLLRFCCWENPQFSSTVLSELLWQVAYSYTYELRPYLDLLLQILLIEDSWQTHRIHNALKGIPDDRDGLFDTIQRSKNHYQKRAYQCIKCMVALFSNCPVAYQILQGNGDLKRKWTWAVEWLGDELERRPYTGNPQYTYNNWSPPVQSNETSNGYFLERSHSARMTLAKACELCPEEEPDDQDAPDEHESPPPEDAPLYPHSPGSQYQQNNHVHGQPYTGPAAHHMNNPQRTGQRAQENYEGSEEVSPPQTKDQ

O=C(CCl)N1CCN2C(=O)CCC2C1 (centres undefined)
inactive: USP9X -0.098 | UniProt O00487 -0.0865 | UniProt O00507 0.162 | UniProt P51784 0.195 | UniProt Q5T2D3 -0.286 | UniProt Q8TE49 -0.3 | UniProt Q9P2H5 -0.168 | UniProt Q9UGI0 -0.382 | YOD1 0.182

Source: the supplement of paper PMC11732987, “Enantioselective OTUD7B fragment discovery through chemoproteomics screening and high-throughput optimisation” (Communications Chemistry, 2025)
